Screening results (PubChem BioAssay)
Sampled rows, rich in hits. Any-hit rate of the full collection: about 9.3%.
Rab9 promoter act: activators of Rab9 promoter. Huh7 Rab9 promoter-luciferase reporter, luminescence, 24 h. Potency, µM (top dose mostly 9.22 µM), for inactives: top-dose activation, negative = inhibition, hits mostly activators. hit rate 2.8% among 320,000. AID 485297; note: % of control where 0% means no effect; nearly all actives have a fitted effect of over 60% in size
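Using Huh7 cells stably transfected with Rab9 promoter–luciferase, compounds were incubated 24 h at 37 °C, 5% CO2; luciferase luminescence was read 10 min after reagent addition.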
ELG1 genotoxic: inducers of genotoxicity in HEK293T ELG1-luciferase cells. hit rate 1.3% among 330,000. Potency, µM (series often up to 46 µM), without a hit: at the highest dose activity change, positive = activation, usual class: activators. AID 504466. HEK293T ELG1-luciferase reporter, luminescence, 16 h; note: % of control where 0% means no effect; nearly all actives have a fitted effect of over 60% in size
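HEK293T cells expressing luciferase-tagged ELG1 were treated with compound or DMSO for 16 hr at 37°C. Luciferase activity was then read after 30 min with ONE-Glo at room temperature; rising signal flags genetic stress.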
ELG1 DNA repair: blocks ELG1-dependent DNA repair in HEK293T cells. Potency, µM (titrated, usually from 46.1 µM), for the others: at the top dose activity change, negative = inhibition, hits mostly inhibitors. AID 504467. hit rate 2.3% among 330,000. HEK293T ELG1-luciferase reporter, luminescence, 16 h; DNA damage induced by 5-fluorouridine; note: % is set by controls: 0 for no effect and ±100 for the full control effect; nearly all actives have a fitted effect of over 55% in size
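Quantitative HTS, concentration-response format. 2,000 cells/well co-treated with 5-fluorouridine and compound, 16 hr in 5% CO2 at 37 °C; ONE-Glo luminescence read after 30 min.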
FLuc modulator: counter-screen for miR-21 project: firefly luciferase inhibitors or activators. Potency, µM (titrated, usually from 57.5 µM), for inactives: top-dose activity change, negative = inhibition, actives largely listed as inhibitors. hit rate 6.9% among 360,000. P08659. purified FLuc, Km substrates, luminescence inhibition;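 note: plate controls were vehicle for no effect and reference inhibitor for full effect; nearly all actives have a fitted effect of over 55% in size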
Target sequence (P08659 whole entry, looked up): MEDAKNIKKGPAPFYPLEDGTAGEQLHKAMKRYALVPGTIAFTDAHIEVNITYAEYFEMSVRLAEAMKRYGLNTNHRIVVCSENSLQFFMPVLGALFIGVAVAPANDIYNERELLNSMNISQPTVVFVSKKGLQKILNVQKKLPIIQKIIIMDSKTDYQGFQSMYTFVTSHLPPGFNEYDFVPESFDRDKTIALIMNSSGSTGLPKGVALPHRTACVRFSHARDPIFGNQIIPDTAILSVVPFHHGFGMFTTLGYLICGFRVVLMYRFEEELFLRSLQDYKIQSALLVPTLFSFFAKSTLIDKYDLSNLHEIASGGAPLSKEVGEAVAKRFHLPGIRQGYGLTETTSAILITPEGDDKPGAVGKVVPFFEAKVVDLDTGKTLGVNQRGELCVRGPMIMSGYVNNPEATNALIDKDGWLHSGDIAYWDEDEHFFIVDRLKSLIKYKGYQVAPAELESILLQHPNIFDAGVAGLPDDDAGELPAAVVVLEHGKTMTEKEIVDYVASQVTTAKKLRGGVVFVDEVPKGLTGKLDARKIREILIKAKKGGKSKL
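Purified P. pyralis luciferase (10nM final) with 10uM D-luciferin and 10uM ATP (Km levels) in 50mM Tris acetate pH 7.5, 10mM Mg acetate, 0.01% Tween-20, 0.05% BSA; qHTS 6-point titration, ~60 µM downward; luminescence read.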
SMN2 splice up: increases expression of the SMN2 splice variant. HEK293 SMN2-luciferase splicing reporter, luminescence, 30-36 h. Potency, µM (doses to about 46.1 µM), for the others: at the highest dose activity change, positive = activation, usual class: activators. hit rate 2.8% among 210,000. AID 1458; note: % of control where 0% means no effect; nearly all actives have a fitted effect of over 55% in size
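HEK293 cells carry an SMN2 […]–luciferase reporter in which exon 7 inclusion puts luciferase in frame. Cells were plated 10-12 h before compound addition, then incubated 30-36 h at 37C. ONE-Glo luminescence was read; sodium butyrate at 4.5 mM final served as control.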
NPC1 promoter act: NPC1 promoter activation; Huh7 NPC1 promoter luciferase reporter, 24 h; Potency, µM (series often up to 9.22 µM), without a hit: top-dose activation, usual class: activators; hit rate 2.4% among 320,000; AID 485313; note: % of control where 0% means no effect; nearly all actives have a fitted effect of over 60% in size
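NPC1 promoter–luciferase Huh7 cells; 24 h compound; luminescence.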
* hit, by the source's call; ? = inconclusive; / = no result shown; [ ] = remark or other dose. Calls come from the whole dose curve; as a rule, active = well fitted curve in the direction sought with a large enough effect; inconclusive = small, poorly fitted or top-dose-only effect, or another doubt; inactive = no such curve, though single readings can be large; an effect the other way counts as inactive or inconclusive. Potency is the fitted concentration of half-maximal effect.

SMILES	Rab9 promoter act	ELG1 genotoxic	ELG1 DNA repair	FLuc modulator	SMN2 splice up	NPC1 promoter act
O=C(N/N=C/c1ccccn1)c1cccs1	7%	?	-8%	19µM*	-45%	5%
O=C(CN1C(=O)c2ccccc2S1(=O)=O)c1ccccc1	?	0%	29%	0.6µM*	1%	?
c1ccc(COc2ccc(-c3csnn3)cc2)cc1	2.8µM*	26%	?	2.4µM*	?	1.8µM*
O=C(O)c1cc(N/N=C/c2ccc3c(c2)OCO3)ccc1Cl	0.1µM*	?	?	0.76µM*	4.5µM*	0.28µM*
COc1ccccc1CNC(=O)CCSCc1cccc(Cl)c1	-4%	-2%	3%	1%	-8%	-2%
O=C(Nc1ccccc1O)c1cc(S(=O)(=O)N2CCOCC2)ccc1Cl	-12%	-4%	-1%	-3%	-22%	-2%
COc1cc(OC)c(NC(=O)n2ncc3cc(Cl)ccc32)cc1Cl	/	/	/	4%	/	/
CCCCC(=O)N(Cc1ccc2c(c1)OCO2)Cc1nc2ccccc2c(=O)[nH]1	0%	-2%	2%	4%	/	-4%
COC(=O)C1CCN(C(=O)c2cc(-c3ccc(Cl)s3)nc3ccccc23)CC1	-5%	-11%	?	?	/	-1%
C=CCC[C@H](Cc1ccc(F)cc1)C(=O)OC[C@H](Cc1c[nH]c2ccccc12)NC(=O)[C@@H](CC=C)CC(=O)NCCO	/	-10%	21µM*	/	/	/
COc1ccc2nc(NC(=S)NC(=O)c3ccco3)sc2c1	1µM*	?	?	0.67µM*	7.9µM*	3.2µM*
COc1ccc2nc3c(cc2c1)Cc1ccccc1-3	/	/	/	/	0.5µM*	/
CCOC(=O)C1CCN(C(=O)COc2ccc3c(C)cc(=O)oc3c2)CC1	-1%	3%	1%	2%	/	0%
O=C(Nc1ccc(F)cc1)c1nc[nH]c1C(=O)O	0%[1.84 µM]	0%	-2%	-6%	/	-7%
Cc1nn(-c2ccccc2)c(Cl)c1C(=O)NCc1ccccc1F	0%	-1%	-10%	0%	/	-6%
Cc1ccc(N=c2oc3cc(O)ccc3cc2C(N)=O)cc1	4.5µM*	-2%	?	19µM*	/	?
COc1ccc(-n2nc(C(=O)NCC(=O)N3CCN(C)CC3)c3ccccc3c2=O)cc1OC	1%	1%	7%	?	-5%	3%
CCN(CC)S(=O)(=O)c1ccc(Cc2ncc(C(F)(F)F)cc2Cl)s1	5%	-9%	?	0%	-25%	0%
CCOn1c(SCC)nc2ccccc2c1=O	25%	2%	-1%	0%	-15%	-6%
Cc1ccsc1/C=N/Nc1nc(Cl)c(Cl)cc1Cl	8%	16%	?	?	?	16%
Cn1nc(C(=O)Nc2ccc(Cl)cc2)cc1C(=O)Nc1ccc(Cl)cc1	16%	0%	-7%	1%	/	0%
CCNc1ccc(C(=O)OCC)cc1NC(=O)c1cccc(N(C)C)c1	-7%	6%	?	?	12%	-9%
CCOC(=O)c1cc(S(=O)(=O)NC2CCN(C(=O)OCC)CC2)cn1C	2%	-6%	?	0%	-36%	-7%
Nc1c2c(=O)oc(-c3ccccc3)cc2nn1-c1ccccc1	0.71µM*	?	?	4.8µM*	13µM*	?
COc1ccc(-c2c(-c3ccc(OCC(=O)NN)cc3O)n[nH]c2C(F)(F)F)cc1	0%	0%	-5%	1%	-7%	2%
SMILES	Rab9 promoter act	ELG1 genotoxic	ELG1 DNA repair	FLuc modulator	SMN2 splice up	NPC1 promoter act
Cc1nccc(-c2ccc(-n3cnc4ccccc43)cc2)n1	19%	-19%	10µM*	?	-13%	16%
Cc1c(NC(=O)c2ncn[nH]2)cccc1-c1nc2ccccc2s1	22%	1%	?	4.3µM*	8%	19%
COc1ccc(OCc2cc(C(=O)N(C)C(C)c3ccon3)no2)c(Cl)c1 (stereo unspecified)	2.5µM*	?	?	13µM*	/	?
Nc1nc2ccc(C(=O)Nc3ccccc3)cc2s1	3.2µM*	?	?	19µM*	/	3.5µM*
COc1ccc(OCc2nnc(SCC(=O)Nc3cccc(Cl)c3)o2)cc1	0%	0%	-7%	19µM*	/	-2%
COc1ccc(NS(=O)(=O)c2cc(NC(=O)c3ccccc3)ccc2N2CCOCC2)cc1	/	0%	?	/	/	/
COc1ccc(-c2coc3c2c(C)cc2oc(=O)cc(C)c23)cc1	/	/	/	-15%	2%	/
Cc1ccccc1N1CC(c2nnc(NC(=O)c3ccco3)s2)CC1=O (stereo unspecified)	/	/	/	-18%	/	/
CCC(c1nnc(SCc2nc3ccccc3s2)n1Cc1ccccc1)N(C)C (stereo unspecified)	13%	?	?	17µM*	-14%	0%
Cc1ccc(/C=N\NC(=O)CCc2n[nH]c(=O)[nH]c2=O)o1	6%	0%	0%	1%	-13%	0%
CCNC(=S)/N=C(/Nc1ccc(OC)cc1)Nc1nc(C)cc(C)n1	-3%	1%	-6%	?	/	3%
Cc1ccc(C(=O)Nc2sc(C)c(-c3ccccc3)c2C(N)=O)cc1[N+](=O)[O-]	16%	2.9µM*	?	3.4µM*	-49%	17%
CCc1noc(C)c1C(=O)OCC(=O)N1CCc2ccccc21	-2%	4%	?	3%	/	0%
COc1ccc(-n2nnc3c(SCC(=O)NCc4ccco4)ncnc32)cc1	-10%	5%	-10%	9.5µM*	-12%	-4%
COc1ccc(CCNC(=O)c2oc3ccccc3c2C)cc1	-4%	0%	-4%	19µM*	/	-3%
C=CCN(CC=C)CCOc1cc(C)ccc1[N+](=O)[O-]	2%	-2%	9%	4%	-2%	-2%
CCOc1[nH]n(-c2ccccc2)c(=O)c1C=Nc1ccc(OC)cc1	2%	-7%	?	?	-9%	-5%
CCOC(=O)c1ccc(N/C=C2\CCCCC2=O)cc1	2.5µM*	2.3µM*	?	2.7µM*	?	4µM*
Cc1ccc(NC(=O)c2ccc(S(=O)(=O)N3CCC(C)CC3)cc2)nc1	-5%	18µM*	-13%	?	/	0%
CCCCN1C(=O)NC(NS(=O)(=O)c2ccc(N)cc2)(C(F)(F)F)C1=O (stereo unspecified)	3%	0%	28%	1%	0%	-1%
O=C(COC(=O)c1c2c(nc3ccccc13)/C(=C/c1cccc([N+](=O)[O-])c1)CCC2)NC1CCS(=O)(=O)C1 (stereo unspecified)	-4%	-4%	7.3µM*	0%	-4%	-5%
COc1ccc(CNC(=S)N/N=C(/C)c2ccccc2)cc1	?	18µM*	?	7.6µM*	/	?
COC(=O)CCC(=O)Nc1ccc(NC(C)=O)cc1	7%	1%	0%	2%	-1%	-5%
O=C(Nc1nc(-c2ccccc2)cs1)c1ccccc1F	3.5µM*	?	?	17µM*	/	?
